From PubChem BioAssay (NCATS) come the findings set out here.

Where “and” joins values, the source holds several entries; their conditions need not be identical. Equal entries are not always repeated. Inconclusive results are not listed. Calls of active or inactive are those of the source. Calls follow the shape of the dose curve; as a rule, active = well fitted inhibition curve with a large enough effect; inconclusive = small, poorly fitted or top-dose-only effect; inactive = flat fitted curve, though single readings scatter.
% is scaled to controls: 0 for no effect and ±100 for the full control effect; potency is read from the fitted curve at half-maximal effect.

This experiment concerns KB-3-1. Put plainly: Cytotoxic Profiling of Annotated Libraries Using Quantitative High-Throughput Screening (AID 1296008). Also: nearly all actives have a fitted effect of over 60% in size. Conditions: Five cell lines viability, CellTiter-Glo ATP luminescence, 48-72 h; max response: hits give low values. In outline: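 Cytotoxicity was measured as CellTiter-Glo ATP luminescence, read after 10 min at room temperature. Compound treatment of the cells lasted 48 or 72 hr at 37 degrees Celsius in a qHTS format.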
As to `CCC(C)[C@H]1O[C@]2(C=C[C@@H]1C)C[C@@H]1C[C@@H](C/C=C(\C)[C@@H](O[C@H]3C[C@H](OC)[C@@H](O[C@H]4C[C@H](OC)[C@H](NC(C)=O)[C@H](C)O4)[C@H](C)O3)[C@@H](C)/C=C/C=C3\CO[C@@H]4[C@H](O)C(C)=C[C@@H](C(=O)O1)[C@]34O)O2` (some centres not stated), the Potency is 9.2 µM (active). Regarding `CC(=O)OC[C@H]1O[C@@H](O[C@H]2[C@H](O)[C@@H](OC(=O)c3ccccc3C(=O)O)[C@H](O)O[C@@H]2COC(C)=O)[C@H](O)[C@@H](OC(=O)c2ccccc2C(=O)O)[C@@H]1O`, the max response was -12.2% (inactive). On the same count and under the same terms, the figure for `COCC1=C(C(=O)OC(C)OC(=O)OC(C)C)N2C(=O)[C@@H](NC(=O)/C(=N\OC)c3csc(N)n3)[C@H]2SC1` (some centres not stated) is -19.8% (inactive) and -4.94% (inactive). For the compound `CCCCC(=O)O`, the max response was -12.9% (inactive) and -9.7% (inactive).

As for `CCCCCCCC(=O)CC[C@@H]1[C@@H](C/C=C\CCCC(=O)OC(C)C)[C@@H](O)C[C@H]1O`, the max response was 7.18% (inactive). In the case of `O=S(O)CO`, the max response was -16% (inactive). Take `Cc1cccc(C)c1N(CCCc1cccnc1)C(=O)C(C)N` (configuration not stated): the max response was -6.26% (inactive).
